Values without a mark were called inactive. Active and inactive are the calls of the source. The call rests on the fitted dose curve; in most records, active means well fitted curve in the direction sought with a large enough effect in the signal ratio in the repeat runs (not every such curve was filed as active); inconclusive means weak or mixed curves, or effect the other way; inactive means no such curve, though single readings can be large or run the other way; the % refers to the signal ratio.
target: Estrogen receptor (Homo sapiens) (UniProt P03372); experiment: qHTS assay to identify small molecule antagonists of the estrogen receptor alpha (ER-alpha) signaling pathway (AID 743069); conditions: HEK293 ER-alpha-UAS-bla, beta-lactamase ratio, antagonist mode; series mostly up to 69.4 µM; activity, negative = inhibition: at the top concentration
Sequence (P03372 whole entry, looked up): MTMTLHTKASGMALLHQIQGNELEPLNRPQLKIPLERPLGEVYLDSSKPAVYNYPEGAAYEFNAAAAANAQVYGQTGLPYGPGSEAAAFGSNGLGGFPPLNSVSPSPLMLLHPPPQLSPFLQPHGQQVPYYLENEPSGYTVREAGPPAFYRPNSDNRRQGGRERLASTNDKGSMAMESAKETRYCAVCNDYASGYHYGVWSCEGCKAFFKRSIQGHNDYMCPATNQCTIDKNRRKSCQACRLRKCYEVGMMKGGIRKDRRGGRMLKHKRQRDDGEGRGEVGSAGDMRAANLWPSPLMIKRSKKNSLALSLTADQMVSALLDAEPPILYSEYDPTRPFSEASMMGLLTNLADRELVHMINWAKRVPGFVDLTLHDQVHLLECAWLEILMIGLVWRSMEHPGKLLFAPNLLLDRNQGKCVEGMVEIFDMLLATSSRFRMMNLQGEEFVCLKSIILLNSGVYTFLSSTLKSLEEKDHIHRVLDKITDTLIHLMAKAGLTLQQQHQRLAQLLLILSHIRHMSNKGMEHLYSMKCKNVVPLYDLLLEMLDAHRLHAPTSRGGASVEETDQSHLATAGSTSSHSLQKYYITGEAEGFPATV
In short: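 Antagonist mode: compounds in DMSO were co-added with 17beta-estradiol to ER-alpha-bla HEK293 cells (2% charcoal-stripped serum) and left 18 h at 37C. Reporter inhibition was measured as FRET fluorescence after 2 h LiveBLAzer substrate at room temperature.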
On the % scale 0 is the no-effect control and ±100 the full control effect; potency means the concentration at half of the fitted maximal effect.

Row | SMILES | activity, negative = inhibition | Potency
1 | Cc1cc(C(=O)NNCc2ccccc2)no1 | 5.04% [at 32.6 µM] | –
2 | CO[C@H]1C=CO[C@@]2(C)Oc3c(C)c(O)c4c(O)c(c(/C=N/N5CCN(C6CCCC6)CC5)c(O)c4c3C2=O)NC(=O)/C(C)=C\C=C[C@H](C)[C@H](O)[C@@H](C)[C@@H](O)[C@@H](C)[C@H](OC(C)=O)[C@@H]1C | – | 19 µM [inconclusive] (active)
3 | CCC(CN)CC(C)CCNCC(O)CNCC(C)CC(CC)CN (stereo not given) | -16.2% | –
4 | CC[C@H](C)[C@H]1O[C@]2(CC[C@@H]1C)C[C@@H]1C[C@@H](C/C=C(\C)[C@@H](O[C@H]3C[C@H](OC)[C@@H](O[C@H]4C[C@H](OC)[C@@H](O)[C@H](C)O4)[C@H](C)O3)[C@@H](C)/C=C/C=C3\CO[C@@H]4[C@H](O)C(C)=C[C@@H](C(=O)O1)[C@]34O)O2 | – | 7.56 µM [inconclusive] (active)
5 | OCC(S)CS (stereo not given) | 21.7% | –
6 | CNc1cc(OC)c(C(=O)N[C@H]2CCN(Cc3ccccc3)[C@H]2C)cc1Cl | 13.3% | –
7 | CC[C@@]1(O)C[C@H](O[C@H]2C[C@H](N(C)C)[C@H](O[C@H]3C[C@H](O)[C@H](O[C@H]4CCC(=O)[C@H](C)O4)[C@H](C)O3)[C@H](C)O2)c2c(cc3c(c2O)C(=O)c2c(O)cccc2C3=O)[C@H]1C(=O)OC | – | 6.01 µM [inconclusive] (active)
8 | CC[N+](C)(C)Cc1ccccc1Br | -4.17% [at 32.6 µM] | –
9 | COc1ccc(C(=O)Nc2ccccc2CCC2CCCCN2C)cc1 (stereo not given) | -24.3% | –
10 | CC(C)CN(C[C@@H](O)[C@H](Cc1ccccc1)NC(=O)O[C@@H]1CCOC1)S(=O)(=O)c1ccc(N)cc1 | -6.97% | –

— PubChem BioAssay (Tox21)
